Shown are actives, neighbours in structure and some others; about 19% of the full set was active somewhere.
KB-V1 cytotox: qHTS assay for MDR1-selective chemotherapeutics: Primary screen using the drug-selected MDR subline cells KB-V1. AID 1347076, 2019. 400,000 tested, 3.4% active. KB-V1 MDR cells viability, CellTiter-Glo, 72 h. Potency, µM (highest dose often 46.1 µM), hits mostly cytotoxic; also: nearly all actives have a fitted effect of over 60% in size
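Readout: CellTiter-Glo luminescence, 10 min after addition. Cells: KB-V1 MDR subline, 72 h at 37 degrees C with compound. Analysis: corrected, normalized data fitted to concentration-effect curves.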
TDP1 cell noCPT: qHTS for Inhibitors of human tyrosyl-DNA phosphodiesterase 1 (TDP1): qHTS in cells in absence of CPT | DT40 Tdp1-/- hTDP1 cells, no CPT, ATP luminescence, 48 h | Potency, µM (highest dose often 46.2 µM), hits mostly inhibitors | 420,000 tested, 15% active | AID 686978, 2013; also: nearly all actives have a fitted effect of over 55% in size
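Seeded 400 DT40-hTDP1 cells/well (vehicle DMSO, no 20 nM CPT); pinned compounds; ≥48 hr at 37 °C; CellTiter-Glo luminescence as viability measure.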
HT1080 IDH1KD tx: qHTS for induction of synthetic lethality in tumor cells producing 2HG: qHTS for the HT-1080-IDH1KD cell line; HT-1080 IDH1 knockdown viability, ATP luminescence, 48 h; Potency, µM (top dose mostly 46.1 µM), hits mostly cytotoxic; 360,000 tested, 2% active
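Knockdown cells (IDH1KD HT-1080) received compounds 2 h after plating at 750 cells/well and were kept 48 h at 37 °C in 5% FBS RPMI. A CellTiter-Glo luminescence read gave % activity for curve fitting.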
HT1080NT lethal: qHTS for induction of synthetic lethality in tumor cells producing 2HG: qHTS for the HT-1080-NT fibrosarcoma cell line; HT-1080-NT fibrosarcoma viability, CellTiter-Glo ATP luminescence, 48 h; Potency, µM (highest dose often 46.1 µM), hits mostly cytotoxic; 360,000 tested, 1.6% active;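 also: NT is the 2HG producing partner of a matched IDH1 knockdown line; nearly all actives have a fitted effect of over 55% in size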
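Toxicity toward the 2HG-producing NT line was scored as %Activity, normalised to DMSO and no-cell wells, from CellTiter-Glo luminescence after 48 hours' treatment.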
KB-3-1 tox: qHTS assay for MDR1-selective chemotherapeutics: Primary screen using the parental adenocarcinoma cell KB-3-1 | KB-3-1 viability, CellTiter-Glo ATP luminescence, 72 h | Potency, µM (top dose mostly 46.1 µM), actives largely listed as cytotoxic | 400,000 tested, 1.4% active; also: nearly all actives have a fitted effect of over 60% in size
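Cytotoxicity measured as CellTiter-Glo luminescence after 72 h at 37 C. Compound titrations were pinned onto drug-naive KB-3-1 parental adenocarcinoma cells grown in DMEM with 10% FBS, and normalized data fitted to concentration-response curves.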
TDP1 cell CPT: qHTS for Inhibitors of human tyrosyl-DNA phosphodiesterase 1 (TDP1): qHTS in cells in presence of CPT | 420,000 tested, 12% active | Potency, µM (highest dose often 46.2 µM), hits mostly inhibitors | AID 686979, 2013 | chicken DT40 Tdp1-/-;hTDP1 cells + 20 nM CPT, ATP luminescence, 48 h; also: nearly all actives have a fitted effect of over 55% in size
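Chicken DT40 Tdp1-/- cells complemented with human TDP1, 400 cells/well, exposed to compounds plus 20 nM camptothecin for at least 48 h at 37 C; viability read as ATP content by CellTiter-Glo luminescence.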
Hits are given with their value. Calls follow the shape of the dose curve; as a rule, active = well fitted curve in the direction sought with a large enough effect; inconclusive = small, poorly fitted or top-dose-only effect, or another doubt; inactive = no such curve, though single readings can be large; an effect the other way counts as inactive or inconclusive.

CCN(CC(=O)Nc1ccccc1C(F)(F)F)C(=O)c1cc2c(s1)CCCCC2 was read as KB-V1 cytotox inactive, TDP1 cell noCPT 23.1µM, HT1080 IDH1KD tx inactive, HT1080NT lethal inactive, KB-3-1 tox inactive and TDP1 cell CPT inconclusive.
Cc1cccc(NS(=O)(=O)c2ccc(C(=O)NCC(c3ccco3)N3CCCCC3)cc2)c1C (configuration not stated) was read as KB-V1 cytotox inconclusive, TDP1 cell noCPT 23µM, HT1080 IDH1KD tx inactive, HT1080NT lethal inactive, KB-3-1 tox inconclusive and TDP1 cell CPT inconclusive.
`Cc1cc2cc(CN(CC3CCCO3)C(=S)Nc3ccccc3)c(=O)[nH]c2cc1C` (configuration not stated) gave KB-V1 cytotox inactive, TDP1 cell noCPT 5.8µM, HT1080 IDH1KD tx inconclusive, HT1080NT lethal 11.6µM, KB-3-1 tox 7.31µM and TDP1 cell CPT 6.51µM.
For CCc1ccc(NC(=O)C(NS(=O)(=O)c2cccc3nsnc23)c2ccccc2)cc1 (configuration not stated) the results were KB-V1 cytotox inactive, TDP1 cell noCPT 26µM, HT1080 IDH1KD tx inactive, HT1080NT lethal inactive, KB-3-1 tox inactive and TDP1 cell CPT inconclusive.
O=C(C[n+]1cc(-c2ccccc2)n2c1CCCCC2)c1ccc(Cl)cc1 was read as KB-V1 cytotox inactive, TDP1 cell noCPT 16.4µM, HT1080 IDH1KD tx inactive, HT1080NT lethal inactive, KB-3-1 tox inconclusive and TDP1 cell CPT 20.6µM.
For NC(=O)Cn1nnc(-c2ccccc2NC(=O)c2cnccn2)n1 the results were KB-V1 cytotox inactive, TDP1 cell noCPT inactive, HT1080 IDH1KD tx inactive, HT1080NT lethal inactive, KB-3-1 tox inactive and TDP1 cell CPT inconclusive.
For CCN(Cc1nc(-c2ccccc2)no1)C(=O)c1ccco1 the results were KB-V1 cytotox inactive, TDP1 cell noCPT inactive, HT1080 IDH1KD tx inactive, HT1080NT lethal inactive, KB-3-1 tox inactive and TDP1 cell CPT inactive.
Screening O=C(c1ccc2c(c1)N(Cc1ccccc1F)C(=O)c1ccccc1S2=O)N1CCN(c2ccccc2)CC1 (configuration not stated) returned KB-V1 cytotox inactive, TDP1 cell noCPT 16µM, KB-3-1 tox inactive and TDP1 cell CPT 23µM.
For CCOC(=O)C1(CCc2ccccc2)CCN(Cc2cccc3nccnc23)CC1 the results were KB-V1 cytotox inactive, TDP1 cell noCPT 16µM, HT1080 IDH1KD tx inactive, HT1080NT lethal inactive, KB-3-1 tox inactive and TDP1 cell CPT 21µM.
`COc1cc(Cc2cc(OC)c(O)c(OC)c2)cc(OC)c1O` gave KB-V1 cytotox inconclusive, TDP1 cell noCPT 21µM, HT1080 IDH1KD tx inconclusive, HT1080NT lethal inactive, KB-3-1 tox inconclusive and TDP1 cell CPT 16µM.
`O=C(CSc1ncccn1)NC(=O)NC1CCCC1` gave KB-V1 cytotox inconclusive, TDP1 cell noCPT inactive, HT1080 IDH1KD tx inactive, HT1080NT lethal inactive, KB-3-1 tox inactive and TDP1 cell CPT inactive.
COc1cc(C(=O)NCCOc2ccc(F)cc2)c(Br)c(OC)c1OC was read as KB-V1 cytotox inactive, TDP1 cell noCPT inactive, HT1080 IDH1KD tx inactive, HT1080NT lethal inactive, KB-3-1 tox inactive and TDP1 cell CPT inactive.
CCC(C)NC(=O)CCSc1nc(-c2ccc(OC)cc2)cc(C(F)(F)F)n1 (configuration not stated) was read as KB-V1 cytotox inconclusive, TDP1 cell noCPT 16.4µM, KB-3-1 tox inactive and TDP1 cell CPT inconclusive.
`O=C1c2ccccc2-c2onc3c(N4CCN(CCO)CC4)cc(N4CCN(C(=O)c5ccco5)CC4)c1c23` gave KB-V1 cytotox inconclusive, TDP1 cell noCPT 15µM, HT1080 IDH1KD tx inconclusive, HT1080NT lethal inconclusive, KB-3-1 tox inconclusive and TDP1 cell CPT inconclusive.
Cc1ccccc1N=Nc1ccc(O)c2ncccc12 was read as KB-V1 cytotox inactive, TDP1 cell noCPT 1.64µM, HT1080 IDH1KD tx 7.31µM, HT1080NT lethal inconclusive, KB-3-1 tox inconclusive and TDP1 cell CPT 2.59µM.
`c1ccc2c(c1)CC/C2=N/Nc1nc2ccccc2[nH]1` gave KB-V1 cytotox inconclusive, TDP1 cell noCPT 18.4µM, HT1080 IDH1KD tx inconclusive, HT1080NT lethal inconclusive, KB-3-1 tox inactive and TDP1 cell CPT inconclusive.
`CN(Cc1cn(C)nc1-c1ccc(Oc2ccccc2)cc1)Cc1cnc2ccccn12` gave KB-V1 cytotox inactive, TDP1 cell noCPT 21µM, HT1080 IDH1KD tx inactive, HT1080NT lethal 29µM, KB-3-1 tox inactive and TDP1 cell CPT inconclusive.
`O=C(NC(=S)N1CCc2ccccc21)c1ccccc1Br` gave KB-V1 cytotox inconclusive, TDP1 cell noCPT 21µM, HT1080 IDH1KD tx inactive, HT1080NT lethal inactive, KB-3-1 tox inactive and TDP1 cell CPT 18µM.
`CCOC(=O)C1=C[C@@H](C(C)C)N(S(=O)(=O)c2ccc(C)cc2)[C@H]1c1ccccc1F` gave KB-V1 cytotox inactive, TDP1 cell noCPT inconclusive, HT1080 IDH1KD tx inactive, HT1080NT lethal inactive, KB-3-1 tox inactive and TDP1 cell CPT inconclusive.
O=C(NC1CC1)C1CCN(c2ncnc3c2sc2cccc(F)c23)CC1 was read as KB-V1 cytotox inconclusive, TDP1 cell noCPT 16.4µM, HT1080 IDH1KD tx inactive, HT1080NT lethal inactive, KB-3-1 tox inactive and TDP1 cell CPT 23.1µM.
Cc1ccc(NC(=O)NNC(=O)C2CC(c3cccs3)=NO2)cc1 (configuration not stated) was read as KB-V1 cytotox inconclusive, TDP1 cell noCPT inactive, HT1080 IDH1KD tx inactive, HT1080NT lethal inactive, KB-3-1 tox inactive and TDP1 cell CPT inactive.
Screening Cc1ccnc(NC(=S)N2CCN(c3cccc([N+](=O)[O-])c3)CC2)c1 returned KB-V1 cytotox inactive and KB-3-1 tox inactive.
C=C(C)Cn1c2ccc(NC(=S)NCc3ccccc3F)cc2c(=O)n1C was read as KB-V1 cytotox inactive, TDP1 cell noCPT inactive, HT1080 IDH1KD tx inactive, HT1080NT lethal inactive, KB-3-1 tox inactive and TDP1 cell CPT inconclusive.
Screening Cc1nn(-c2ccccc2)c(C)c1/C=N\N1CCN(c2ccc(Cl)cc2)CC1 returned KB-V1 cytotox inconclusive, TDP1 cell noCPT 10.3µM, HT1080 IDH1KD tx inactive, HT1080NT lethal inactive, KB-3-1 tox inconclusive and TDP1 cell CPT 18.4µM.

Source: PubChem
